The list shows a part of the results. A number with no mark means an inactive call.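 How the source made its calls: active means compounds quenching the bead-bound labeled aptamer, with fluorescence dropping by more than 37 kMESF over the dose range; inactive means the rest.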
Experiment: fluorescence quenching of FAM-labeled RNA aptamer, dose response, artefact control for GRK2 aptamer inhibitor project, biochemical, flow cytometry, cherry pick 2 (AID 504819)
Settings: Streptavidin beads, hits give high values

| Compound | change in fluorescence (kMESF span) [kMESF] |
| --- | --- |
| O=C(CCS(=O)(=O)c1ccc(Br)cc1)NCCc1ccc(Cl)cc1 | 2.5 |
| COc1ccc(Cl)cc1NC(=O)CCS(=O)(=O)c1ccc(Br)cc1 | 1.4 |
